PubChem BioAssay (Tox21)
Records with an inconclusive call do not appear. Where a call stands in place of a potency, no number is given. Active and inactive are the calls of the source. Unless noted, the call rests on the fitted dose curve; in most records, active means well fitted inhibition curve with a large enough effect in the repeat runs (not every such curve was filed as active); inconclusive means weak or mixed curves; inactive means flat fitted curve, though single readings scatter.

test system: not listed separately; assay: qHTS assay to identify small molecule agonists of the TGF-beta/Smad signaling pathway (AID 1346859; active means well fitted activation curve with a large enough effect in the signal ratio in the repeat runs, not every such curve was filed as active; the % refers to the signal ratio); conditions: SBE-bla HEK293T, TGF-beta/Smad beta-lactamase reporter, 5 h; series mostly up to 76.8 µM
How it was run: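 Stable Smad binding element-beta-lactamase HEK 293T cells; 5 hr compound exposure at 37 C under 5% CO2; 2 hr room-temperature substrate step; fluorescence excited at 405 nm, collected at 460 nm and 530 nm.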

| Compound | outcome |
| --- | --- |
| CCOC(=O)C(Cl)Cc1cc(-n2nc(C)n(C(F)F)c2=O)c(F)cc1Cl (stereo not drawn) | inactive |
| O=C(Cl)C(Cl)Cl | inactive |
| Cc1ccc(S(=O)(=O)N[C@@H](CCCCN)C(=O)CCl)cc1 | inactive |
| NC(=O)OCCCc1ccccc1 | inactive |
| C[C@@H](N)[C@@H](O)c1ccccc1 | inactive |
| CCC(CC)(CNC(=O)CCCO)c1cccc(OC)c1 | inactive |
| CCOC(=O)c1ncn2c1CN(C)C(=O)c1c(I)cccc1-2 | inactive |
| COc1cccc([C@@]2(O)CCCC[C@@H]2CN(C)C)c1 | inactive |
| COc1cc(CC(C)N)cc(OC)c1OC (stereo not drawn) | inactive |
| CCCOC(=O)Cc1ccc(OCC(=O)N(CC)CC)c(OC)c1 | inactive |
| Cl/C=C/CCl | inactive |
| OCC(Cl)CCl (stereo not drawn) | inactive |
| C[C@H](N)C(=O)c1ccccc1 | inactive |
| CCOP(=S)(OCC)Oc1ccc(Cl)cc1Cl | inactive |
| CCC(C)C(C)(COC(N)=O)COC(N)=O (stereo not drawn) | inactive |
| COC[C@@H](NC(C)=O)C(=O)NCc1ccccc1 | inactive |
| BrCc1ccc(Br)cc1 | inactive |
| CCCCCCCCSC(=O)Oc1cc(Cl)nnc1-c1ccccc1 | inactive |
| CN1C(=O)COc2c(C(=O)NC3CN4CCC3CC4)cc(Cl)cc21 (stereo not drawn) | inactive |
| C=CCC1(C(C)CC)C(=O)NC(=O)NC1=O (stereo not drawn) | inactive |
| CNC(=O)Oc1cc(C)c(N(C)C)c(C)c1 | inactive |
| N[C@@H](Cc1ccc(Oc2cc(I)c(O)c(I)c2)c(I)c1)C(=O)O | inactive |
| C=C(Cl)CSC(=S)N(CC)CC | inactive |
| C=C1CC[C@@]2(O)[C@H]3Cc4ccc(O)c5c4[C@@]2(CCN3CC2CC2)[C@H]1O5 | inactive |
| NC1(c2ccccc2)CCCCC1 | inactive |
| Cn1c(CCCC(=O)O)nc2cc(N(CCCl)CCCl)ccc21 | inactive |
| CS(=O)(=O)Cl | inactive |

target: Thyrotropin-releasing hormone receptor (Homo sapiens) (UniProt P34981); assay: qHTS assay to identify small molecule antagonists of the thyrotropin-releasing hormone receptor (TRHR) signaling pathway (AID 1346877); conditions: TRHR-HEK293, TRH-induced calcium fluorescence, antagonist mode; series mostly up to 51.3 µM
How it was run: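 Screening used HEK293 cells engineered with TRHR, with a brief 5 min room-temperature compound exposure preceding addition of TRH to 1 nM. The read-out was kinetic calcium-dye fluorescence, concentration-response from 15 doses in triplicate.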

Chain of Thyrotropin-releasing hormone receptor (Homo sapiens) (P34981 whole entry, looked up): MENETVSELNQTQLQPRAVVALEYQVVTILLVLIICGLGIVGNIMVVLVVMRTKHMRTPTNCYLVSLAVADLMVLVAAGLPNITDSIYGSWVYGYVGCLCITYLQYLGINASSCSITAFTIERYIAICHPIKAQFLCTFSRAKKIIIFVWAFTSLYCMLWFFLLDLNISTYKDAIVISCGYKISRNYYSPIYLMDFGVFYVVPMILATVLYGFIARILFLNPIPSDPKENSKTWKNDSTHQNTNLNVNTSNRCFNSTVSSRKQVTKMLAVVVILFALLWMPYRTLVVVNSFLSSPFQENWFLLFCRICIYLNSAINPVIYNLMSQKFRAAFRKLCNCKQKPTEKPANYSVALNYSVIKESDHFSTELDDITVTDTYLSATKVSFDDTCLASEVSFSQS

| Compound | Potency |
| --- | --- |
| CCOC(=O)C(Cl)Cc1cc(-n2nc(C)n(C(F)F)c2=O)c(F)cc1Cl (stereo not drawn) | inactive |
| C[C@H](CN1CCOCC1)C(C(=O)N1CCCC1)(c1ccccc1)c1ccccc1 | inactive |
| O=C(Cl)C(Cl)Cl | inactive |
| Cc1ccc(S(=O)(=O)N[C@@H](CCCCN)C(=O)CCl)cc1 | inactive |
| NC(=O)OCCCc1ccccc1 | inactive |
| Cn1c(N)nc2c3cccnc3ccc21 | inactive |
| C[C@@H](N)[C@@H](O)c1ccccc1 | inactive |
| CCC(CC)(CNC(=O)CCCO)c1cccc(OC)c1 | inactive |
| CCOC(=O)c1ncn2c1CN(C)C(=O)c1c(I)cccc1-2 | inactive |
| CCC(C(N)=O)N1CCCC1=O (stereo not drawn) | inactive |
| CC(=NC#N)N(C)Cc1ccc(Cl)nc1 | inactive |
| COc1cc(CC(C)N)cc(OC)c1OC (stereo not drawn) | inactive |
| ClC1=C(Cl)C2(Cl)C(CBr)CC1(Cl)C2(Cl)Cl (stereo not drawn) | inactive |
| CCCOC(=O)Cc1ccc(OCC(=O)N(CC)CC)c(OC)c1 | inactive |
| OCC(Cl)CCl (stereo not drawn) | inactive |
| C[C@H](N)C(=O)c1ccccc1 | inactive |
| CCOP(=S)(OCC)Oc1ccc(Cl)cc1Cl | inactive |
| CCC(C)C(C)(COC(N)=O)COC(N)=O (stereo not drawn) | inactive |
| BrCc1ccc(Br)cc1 | inactive |
| CCCCCCCCSC(=O)Oc1cc(Cl)nnc1-c1ccccc1 | inactive |
| CN1C(=O)COc2c(C(=O)NC3CN4CCC3CC4)cc(Cl)cc21 (stereo not drawn) | inactive |
| O=C(Cl)c1ccccc1 | inactive |
| CNC(=O)Oc1cc(C)c(N(C)C)c(C)c1 | inactive |
| N[C@@H](Cc1ccc(Oc2cc(I)c(O)c(I)c2)c(I)c1)C(=O)O | inactive |
| C=C1CC[C@@]2(O)[C@H]3Cc4ccc(O)c5c4[C@@]2(CCN3CC2CC2)[C@H]1O5 | inactive |
| NC1(c2ccccc2)CCCCC1 | inactive |
| Cn1c(CCCC(=O)O)nc2cc(N(CCCl)CCCl)ccc21 | inactive |
| CS(=O)(=O)Cl | inactive |
| Nc1c(Cl)c(F)nc(OCC(=O)O)c1Cl | inactive |

target: Thyrotropin-releasing hormone receptor (Homo sapiens) (UniProt P34981); assay: qHTS assay to identify small molecule agonists of the thyrotropin-releasing hormone receptor (TRHR) signaling pathway (AID 1346891; calls by dose curve;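 further: HEK293 cells expressing TRHR with calcium dye readout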); conditions: TRHR-HEK293 calcium fluorescence, agonist mode; series mostly up to 57.6 µM
How it was run: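 In 1536-format, 1500 TRHR-Hek293 cells per well grew 18 h, took up calcium dye for 2 h at 37 °C, received compound, and were read kinetically; 15-point titrations, triplicates.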

| Compound | outcome |
| --- | --- |
| CCOC(=O)C(Cl)Cc1cc(-n2nc(C)n(C(F)F)c2=O)c(F)cc1Cl (stereo not drawn) | inactive |
| C[C@H](CN1CCOCC1)C(C(=O)N1CCCC1)(c1ccccc1)c1ccccc1 | inactive |
| NC(=O)OCCCc1ccccc1 | inactive |
| Cn1c(N)nc2c3cccnc3ccc21 | inactive |
| C[C@@H](N)[C@@H](O)c1ccccc1 | inactive |
| CCC(CC)(CNC(=O)CCCO)c1cccc(OC)c1 | inactive |
| CC(=NC#N)N(C)Cc1ccc(Cl)nc1 | inactive |
| COc1cc(CC(C)N)cc(OC)c1OC (stereo not drawn) | inactive |
| ClC1=C(Cl)C2(Cl)C(CBr)CC1(Cl)C2(Cl)Cl (stereo not drawn) | inactive |
| CCCOC(=O)Cc1ccc(OCC(=O)N(CC)CC)c(OC)c1 | inactive |
| OCC(Cl)CCl (stereo not drawn) | inactive |
| C[C@H](N)C(=O)c1ccccc1 | inactive |
| CCOP(=S)(OCC)Oc1ccc(Cl)cc1Cl | inactive |
| CCC(C)C(C)(COC(N)=O)COC(N)=O (stereo not drawn) | inactive |
| BrCc1ccc(Br)cc1 | inactive |
| CCCCCCCCSC(=O)Oc1cc(Cl)nnc1-c1ccccc1 | inactive |
| CNC(=O)Oc1cc(C)c(N(C)C)c(C)c1 | inactive |
| N[C@@H](Cc1ccc(Oc2cc(I)c(O)c(I)c2)c(I)c1)C(=O)O | inactive |
| C=C1CC[C@@]2(O)[C@H]3Cc4ccc(O)c5c4[C@@]2(CCN3CC2CC2)[C@H]1O5 | inactive |
| NC1(c2ccccc2)CCCCC1 | inactive |
| Cn1c(CCCC(=O)O)nc2cc(N(CCCl)CCCl)ccc21 | inactive |
| Nc1c(Cl)c(F)nc(OCC(=O)O)c1Cl | inactive |
